# Source: PubChem
# aSyn UTR inh: MLPCN primary screen, SNCA 5' untranslated region; inhibition, % (tested at 7.5 µM); alpha-synuclein 5'UTR reporter, inhibitor activity; actives 0.82% (n = 300,000); AID 1813, 2009; in the data active = inhibition above about 60%;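 also: H4 neuroglioblastoma cells stably carrying SNCA 5'UTR luciferase fusion; 0% = DMSO wells and 100% = positive control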
# BaF3 parental: parental Ba/F3 cell viability inhibition, counter-screen for JAK2V617F inhibitor project, murine pro-B, CellTiter-Glo luminescence | CellTiter-Glo ATP luminescence | actives 1.1% (n = 220,000) | AID 1486, 2009 | inhibition, % at 5.6 µM;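 active = inhibition above a per-campaign cutoff, the mean inhibition of all tested compounds plus 3 SD, cut at about 27% in these data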;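 also: 0% = DMSO wells and 100% = JAK Inhibitor I control wells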
# IEC-6 cytotox: cytotoxicity in IEC-6 intestinal epithelial cells, primary screen, cytotoxicity control for KLF5 inhibitor project, cell-based, luminescence; IEC-6 cytotoxicity, luminescence viability; inhibition, % at 5 µM; actives 0.78% (n = 290,000); in the data active = inhibition above about 22%;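 also: 0% = plate median of test compound wells and 100% = cytotoxic reference compound wells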
# Ba/F3 V617F tox: reduced viability of JAK2V617F-dependent Ba/F3 cells, primary screen, JAK2V617F inhibitor project, cell-based, Ba/F3 EpoR-JAK2V617F, luminescence; inhibition, % at 5.6 µM; actives 1.1% (n = 220,000); ATP luminescence; AID 1446, 2008;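 active = inhibition above the campaign mean plus 3 SD over all tested compounds, cut at about 24% in these data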;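 also: cytokine-independent growth of Ba/F3 cells driven by EpoR plus mutant JAK2; 0% = DMSO-treated cells and 100% = JAK inhibitor I control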
# APP 5UTR inh: inhibitors of APP translation via 5'UTR reporter, primary screen, APP 5'UTR luciferase, SH-SY5Y cells | SH-SY5Y APP 5'UTR-luciferase reporter, luminescence | inhibition, % at 2 µM | actives 0.82% (n = 190,000);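 active = inhibition above a set limit, derived from the sample mean plus 3 SD, cut at about 45% in these data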
# KLF5 inh: KLF5 expression inhibitors, primary screen, DLD-1 cells, luminescence; DLD-1 KLF5 promoter-luciferase reporter; inhibition, % at 5 µM; actives 0.23% (n = 290,000); AID 1700, 2009;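 active = inhibition above a per-plate limit of that plate's mean compound inhibition plus 3 SD, cut at about 60% in these data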;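 also: 0% = DMSO wells and 100% = LY294002 at 200 µM; higher means less KLF5 promoter-driven luciferase light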
# The depositor's hits bear a star; . = no result given. Rows were chosen to be rich in hits. Some 2.2% of all compounds tested hit in one or more screens of this group.
SMILES,aSyn UTR inh,BaF3 parental,IEC-6 cytotox,Ba/F3 V617F tox,APP 5UTR inh,KLF5 inh
Cc1ccccc1C(=O)NNC(=O)C12CC3CC(CC(C3)C1)C2,13,-6,2,-3,13,4
CCN(C(=O)COC(=O)c1cc(-c2ccc3cc(OC)ccc3c2)nc2ccccc12)C1CCS(=O)(=O)C1 (configuration not stated),67*,2,15,0,-40,-35
CCc1nn2cc(-c3ccccc3)nc2s1,80*,5,2,-2,-153,-72
CCCCN(Cc1ccccc1)S(=O)(=O)c1ccc2[nH]c(=O)oc2c1,20,4,12,4,49*,-3
CC(C)CNS(=O)(=O)c1ccc(CCC(=O)NCc2ccncc2)cc1,6,90*,2,1,-24,-3
CC(C)(C)c1cc[n+](C2=C([O-])c3ccccc3C(=O)/C2=N\S(=O)(=O)c2cccs2)cc1,69*,-5,-4,-3,.,-42
O=C(COc1ccc(S(=O)(=O)NCc2ccccc2)cc1)NCc1cccnc1,-7,.,1,.,.,2
N=c1c2c(n(Cc3ccccc3)c3c1CCC3)CCC2,27,60*,4,62*,-10,25
CSc1ccc(Cl)c(C(=O)N(C)CC(=O)Nc2ccc(N3CCOCC3)cc2)c1,-4,.,.,.,.,.
CN1C(C(=O)NCc2ccc(OC(F)(F)F)cc2)CC2Cn3c(nc4cc5ccccc5cc43)C21 (configuration not stated),5,.,.,.,.,.
COc1ccccc1CC(=O)N(Cc1ccccc1)c1ccc(C)cc1,-7,.,-10,.,.,-5
COC(=O)Nc1nc2ccc(C(=O)c3cccs3)cc2[nH]1,53,.,.,.,.,.
O=C(CCn1c(=S)oc2ccccc21)NC1CCCCCC1,5,-4,-2,0,.,-3
Cc1ccc(C(=O)Nc2ccc3ccccc3c2)cc1,66*,.,0,.,.,72*
c1cnc2ccc(C(c3nnnn3C3CCCCC3)N3CCN(C4CCCCC4)CC3)cc2c1 (configuration not stated),6,33*,-6,37*,9,-10
Cc1cnc(NC(=O)c2nn(C)cc2[N+](=O)[O-])s1,-43,-1,12,20,34,-13
CC1CCCCC1NS(=O)(=O)c1ccc(S(=O)(=O)NCc2ccncc2)cc1 (configuration not stated),7,47*,12,42*,-1,-36
O=C(N/N=C/c1ccc([N+](=O)[O-])s1)c1ccccc1,68*,7,2,5,24,3
Cc1ccc(S(=O)(=O)N2CCC(C(=O)Nc3ccc(S(=O)(=O)N4CCCC4)cc3)CC2)cc1C,36,.,.,.,.,.
CCc1ccc(NC(=O)CCS(=O)(=O)c2ccc3c(c2)CCN3C(C)=O)cc1,3,.,7,.,.,-5
O=C(CN1C(=O)NC2(CCCC2)C1=O)Nc1ccc(F)c(Cl)c1,2,.,5,.,.,9
O=C1/C(=N\S(=O)(=O)c2cccs2)C([n+]2cccc(Cc3ccccc3)c2)=C([O-])c2ccccc21,85*,2,2,5,.,-17
Cc1nn(-c2ccccc2Cl)c(Cl)c1/C=N/Nc1cccc(C(=O)O)c1,103*,4,-8,-3,-3,-140
COc1cc(C)c(C(=O)CC(=O)c2c(C)cc(OC)cc2C)c(C)c1,72*,.,.,.,.,.
Cc1cc(NC(=O)CSc2nc(C(C)(C)C)nc3ccccc23)no1,26,4,-2,0,49*,11
Cc1c(C(=O)NCC2CCCO2)oc2ccc3c(c12)C(=O)CC(C)(C)O3 (configuration not stated),-44,94*,6,0,-156,-113
O=c1c2ccccc2[nH]c(=S)n1CCCN1CCN(c2ccccc2F)CC1,25,.,16,.,.,7
C=C1[C@@H](C)C2[C@H](Cc3ccccc3)NC(=O)[C@]23OC(=O)CC[C@H](O)CCC[C@H](C)C/C=C/[C@H]3[C@@H]1O (some centres not stated),80*,.,.,.,.,.
Cc1ccc(C(=O)O/N=C(\N)c2ccccn2)cc1,65*,.,6,.,.,38
